tim23-1 inh – growth inhibitors of tim23-1 mutant yeast. S. cerevisiae tim23-1 growth, BacTiter-Glo luminescence, 24 h. inhibition, % at 20 µM. 330,000 compounds, 1.3% hits. AID 463212;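 active = growth inhibition of the mutant yeast at or above 50%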;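 note: temperature-sensitive mutant grown at 25 °C; plate controls were DMSO-treated mutant yeast for no effect and medium wells lacking yeast for full effect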
NLRP3 yeast inh – NALP3 inhibition in yeast; AID 2825; inhibition, % at 10 µM; 330,000 compounds, 0.39% hits; Yeast reconstituted NLRP3/ASC/caspase-1, beta-gal luminescence, 24 h;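 active = inhibition of 50% or more; inactive = inhibition below 50%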;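 note: plate controls were induced DMSO wells for no effect and uninduced yeast grown without galactose for full effect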
TIM10 inh – inhibits growth of TIM10 yeast strain; S. cerevisiae TIM10 strain growth, BacTiter-Glo luminescence, 24 h; inhibition, % at 10 µM; 330,000 compounds, 1.4% hits;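 active = inhibition of 40% or more at the single tested concentration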;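 note: wild-type TIM10 isogenic control strain grown at permissive 25 °C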
NALP1 yeast inh – inhibitors of NALP1 inflammasome in yeast | inhibition, % at 10 µM | S. cerevisiae NALP1/ASC/caspase-1 growth, X-gal OD620, 72 h | 280,000 compounds, 0.61% hits; in the data active = inhibition mostly above about 24%, no sharp cut-off; inactive = mostly below about 32%
tim10-1 inh – inhibits growth of tim10-1 mutant yeast. S. cerevisiae tim10-1 ts strain growth, BacTiter-Glo, 24 h. AID 463190. inhibition, % at 20 µM. 330,000 compounds, 2.2% hits;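 active = inhibition of at least 40%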;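 note: mutant grown at 25 °C; 0% = DMSO wells with yeast and 100% = wells holding no yeast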
tim10-1 conf – tim10-1 yeast growth inhibition, confirmed; 7,400 compounds, 56% hits; inhibition, % at 20 µM; S. cerevisiae tim10-1 ts strain growth, BacTiter-Glo, 24 h; shares compounds with tim10-1 inh;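 active = inhibition of yeast growth at or above a set limit in either of two repeat tests at 20 µM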;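 note: tim10-1 mutant grown at permissive 25 °C to find synthetic lethal compounds; 0% = DMSO yeast wells and 100% = medium wells without yeast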
tim10 confirm – confirmation of TIM10 yeast growth inhibitors; shares compounds with TIM10 inh; inhibition, % at 10 µM; 4,600 compounds, 63% hits; AID 463215; S. cerevisiae tim10 strain growth, BacTiter-Glo luminescence, 24 h;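 active = inhibition of yeast growth at or above a set limit in either of two replicates at 10 µM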;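 note: this counterscreen used the strain with wild-type TIM10; 0% = yeast with DMSO and 100% = medium wells lacking yeast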
tim23-1 conf – tim23-1 yeast growth inhibition, confirmed; inhibition, % at 20 µM; 4,400 compounds, 83% hits; S. cerevisiae tim23-1 growth, BacTiter-Glo luminescence, 24 h; shares compounds with tim23-1 inh;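 active = inhibition above about 39% in either of two replicate wells at 20 µM, limit read from the data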;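 note: temperature-sensitive tim23-1 mutant grown at 25 °C; 0% = DMSO wells with yeast and 100% = medium wells without yeast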
* marks the source's active call; other numbers are inactive results; . = no result shown. A selection: hits, their analogues and other compounds. The true share with any hit is near 4%.

SMILES | tim23-1 inh | NLRP3 yeast inh | TIM10 inh | NALP1 yeast inh | tim10-1 inh | tim10-1 conf | tim10 confirm | tim23-1 conf
CCOC(=O)C1=C(Cc2ccc(C)cc2)C(=O)c2ccccc2C1=O | 61.2* | -13.9 | 56.6* | -15.5 | 62.1* | 68.1* | 67.2* | 60.2*
O=C(NO)c1ccc(C(=O)N(C2CCCCC2)C2CCCCC2)cc1 | 64.4* | 6.5 | 51.4* | 4.7 | 52.9* | 40.6* | 39.5* | 71.1*
CCOc1ccc(C(=O)N/N=C/c2c(C)[nH]c(=O)[nH]c2=O)cc1 | -9.1 | -12.1 | -18.7 | . | 8.2 | . | . | .
N/C(=N\OC(=O)c1cc(Br)ccc1Cl)c1cccnc1 | -13.2 | -5.6 | 31.4 | -11.3 | 46.6* | 48.5* | . | .
Nc1ccc(Nc2ccccc2N)cc1 | 26.3 | 34.2 | -4.6 | 16.6 | 35.3 | . | . | .
CCOc1ccc(S(=O)(=O)N2CCN(C(=O)C3CC3C)CC2)cc1 (stereo not given) | 18.0 | 12.6 | -5.0 | . | -0.1 | . | . | .
O=[N+]([O-])c1c(C(Cl)Cl)nn(-c2ccccc2)c1N1CCCC1 | 60.6* | 7.0 | 19.8 | -29.2 | 61.3* | 60.8* | . | 57.5*
Fc1ccc(Nc2nnc(C(F)(F)F)s2)cc1Cl | 77.2* | 4.3 | 55.8* | -1.9 | 68.8* | 83.5* | 41.6* | 85.2*
Cc1ccc(C(C[N+](=O)[O-])n2nc(C)cc2C)cc1 (stereo not given) | 80.1* | 32.3 | 22.5 | 11.3 | 52.6* | 35.8* | . | 72.7*
COC(=O)C(C)Oc1ccc(-c2nccc(-c3cccs3)n2)cc1 (stereo not given) | 36.0 | -9.4 | 10.6 | 21.1 | 36.2 | . | . | .
CCOc1ccccc1N1CCN(C(=O)c2csc(C)c2CC)CC1 | 20.7 | 21.7 | 18.8 | 10.0 | 22.5 | . | . | .
CCOc1ccc(/C=C/c2c([N+](=O)[O-])c(=O)n(C)c(=O)n2C)cc1 | 20.9 | 33.5 | -10.6 | 28.6 | 27.8 | . | . | .
CCOC(=O)N1CCN(C(=O)C2CC(=O)N(c3ccc(C)cc3)C2)CC1 (stereo not given) | 17.0 | 1.2 | 3.3 | . | -5.0 | . | . | .
CCOC(=O)N1CCN(S(=O)(=O)c2c[nH]c(C(=O)OC)c2)CC1 | -2.1 | -0.3 | -0.9 | 30.9 | -6.4 | . | . | .
Cc1cccc(NS(=O)(=O)c2c(C)[nH]c(C)c2C(=O)N2CCCC2)c1 | -0.2 | 13.5 | 7.8 | 16.3 | -7.0 | . | . | .
CS(=O)c1nc(-c2ccc(Br)cc2)cc(-c2ccccc2)c1C#N (stereo not given) | 67.6* | 16.2 | 20.2 | 2.4 | 40.8* | 45.6* | . | 59.7*
CC(=O)Nc1ccc(N2CCCCC2)c(C(=O)Nc2cccc(C)c2)c1 | 54.3* | -2.3 | 38.2 | 11.6 | 42.7* | 56.9* | . | 49.6*
CCOc1ccccc1/C=C(/NC(=O)c1ccccc1)C(=O)NC(C)c1ccccc1 (stereo not given) | 5.7 | -7.4 | -1.9 | 37.4 | 33.4 | . | . | .
N/C(=N\OC(=O)c1ccc2ccccc2c1)c1ccncc1 | 51.0* | 1.4 | 38.2 | -11.4 | 65.0* | 55.2* | . | 54.9*
CCOC(=O)c1cc(/C(C)=N/OC(=O)c2ccc(C(C)(C)C)cc2)on1 | 18.2 | 18.5 | -13.3 | 8.2 | -12.0 | . | . | .
CCCCOc1ccc(-c2cc(C(=O)NNC(=S)NCC)c3ccccc3n2)cc1 | 67.4* | 10.3 | 47.3* | -4.4 | 71.5* | 70.0* | 46.2* | 73.8*
COc1cccc2sc(N(CCN(C)C)C(=O)c3ccc4c(c3)CCCC4)nc12 | 32.3 | 19.4 | 29.1 | 38.6 | 33.6 | . | . | .
C=CC[n+]1c(-c2ccc(Cl)cc2Cl)csc1Nc1c(C)n(C)n(-c2ccccc2)c1=O | 52.3* | 27.1 | 30.1 | -0.8 | 48.8* | 37.7* | . | 49.0*
O=C(N(c1ccccc1)c1ccccc1)N(c1ccccc1)c1ccccc1 | 51.7* | -1.5 | 39.3 | 16.0 | 45.6* | 21.5 | . | 41.2*
CC(C)C(=O)Nc1ccc(S(=O)(=O)Nc2nccc(/C=C/c3ccccc3)n2)cc1 | -3.4 | -2.4 | 8.5 | 29.0 | 2.4 | . | . | .
SMILES | tim23-1 inh | NLRP3 yeast inh | TIM10 inh | NALP1 yeast inh | tim10-1 inh | tim10-1 conf | tim10 confirm | tim23-1 conf
Cc1ccc(O)c(Sc2cc(C)ccc2O)c1 | 52.9* | 27.4 | 26.9 | 2.8 | 47.2* | 27.8 | . | 44.9*
CCOc1ccc(-c2nnc(SCC(=O)NC(C)(C)C)nc2-c2ccc(OCC)c(OC)c2)cc1OC | 12.0 | 5.4 | 13.1 | 14.0 | 4.5 | . | . | .
COc1ccc(C2CC(O)(c3ccccc3)Oc3cc(OC)cc(OC)c32)cc1 (stereo not given) | 8.3 | 15.2 | 10.9 | . | 22.1 | . | . | .
O=C(c1cccs1)c1no[n+]([O-])c1C(=O)c1cccs1 | 81.2* | 24.5 | -5.7 | 26.8 | 72.3* | 86.8* | . | 96.8*
O=C(NCC1CCCC(CNC(=O)N2CCc3ccccc32)C1)N1CCc2ccccc21 (stereo not given) | 38.9 | 6.2 | -3.8 | 10.3 | 23.6 | . | . | .
COc1cccc(C(=O)O/N=C(\N)Cc2ccc(Cl)cc2)c1 | 58.1* | 17.3 | 85.1* | 77.3* | 52.8* | 29.9 | -1.8 | 42.6*
CCCN(c1nc(C)cc(OC)n1)S(=O)(=O)c1ccccc1 | 50.7* | -8.2 | 33.7 | 23.8 | 43.9* | 18.4 | . | 39.9*
Cc1cc(C)n(CCC(=O)N/N=C/c2ccc(O)cc2)n1 | 8.2 | 7.2 | -11.9 | 6.4 | 16.4 | . | . | .
Cc1ccc(N(C)C(=O)c2ccc3c(Cl)c4c(nc3c2)CCC4)cc1C | 55.0* | 11.7 | 20.8 | 32.8 | 41.1* | 34.8* | . | 55.8*
COc1cccc(-c2c(NC(=O)c3ccco3)oc3ccccc3c2=O)c1 | 20.1 | 11.0 | 0.3 | 11.7 | 21.1 | . | . | .
c1ccc(CNc2nc(CN3CCOCC3)nc3scc(-c4ccccc4)c23)cc1 | 46.0 | 19.0 | 36.3 | 17.3 | 25.2 | . | . | .
S=C(N/N=C/c1cccs1)NC1CC2CCC1C2 (stereo not given) | 72.3* | 22.8 | 50.4* | -1.2 | 48.4* | 46.3* | 60.3* | 58.2*
Cc1ccc(S(=O)(=O)N2CCOCC2)cc1NCC(=O)Nc1ccc(OC(F)(F)F)cc1 | -8.6 | 7.2 | -6.4 | . | 1.1 | . | . | .
CCOC(=O)c1cnc(-n2nc(C)cc2C)nc1NC(C)c1ccccc1 (stereo not given) | 54.2* | 23.4 | 52.8* | -8.5 | 44.4* | 30.3 | 56.5* | 44.7*
COc1ccc(OCc2nnnn2-c2ccccc2)cc1 | 17.5 | -3.3 | 4.3 | 33.0 | 11.8 | . | . | .
N#CC(C#N)=c1ccc2c(c1)N1C3=C(CCCC3)CC3CCCCC31N=2 (stereo not given) | 51.1* | 30.5 | 33.0 | 53.3 | 43.7* | 24.2 | . | 22.9
CCC1CCc2sc(C(=O)N3CCN(c4ccccn4)CC3)cc2C1 (stereo not given) | 55.9* | 24.6 | 30.5 | 17.7 | 45.9* | 34.5* | . | 55.8*
CC(C)CC(=O)O/N=C1\C(=O)N(c2ccccc2)c2ccccc21 | 54.4* | 19.8 | 49.6* | -0.2 | 62.8* | 58.8* | 73.7* | 61.7*
O=C(C1CCN(S(=O)(=O)c2cccc3nsnc23)CC1)N1CCc2ccccc21 | 0.3 | -5.2 | 22.7 | -3.5 | 29.6 | . | . | .

High-throughput results as filed in PubChem BioAssay.
